Source: PubChem BioAssay
TRHR agonist = agonists of human TRH receptor; AID 493084; actives 0.18% (n = 360,000); TRHR cells, calcium flux fluo-8, FDSS agonist mode; P34981; activation, % at 2 µM; note: 0% is about no effect
Target sequence (P34981 whole entry, looked up): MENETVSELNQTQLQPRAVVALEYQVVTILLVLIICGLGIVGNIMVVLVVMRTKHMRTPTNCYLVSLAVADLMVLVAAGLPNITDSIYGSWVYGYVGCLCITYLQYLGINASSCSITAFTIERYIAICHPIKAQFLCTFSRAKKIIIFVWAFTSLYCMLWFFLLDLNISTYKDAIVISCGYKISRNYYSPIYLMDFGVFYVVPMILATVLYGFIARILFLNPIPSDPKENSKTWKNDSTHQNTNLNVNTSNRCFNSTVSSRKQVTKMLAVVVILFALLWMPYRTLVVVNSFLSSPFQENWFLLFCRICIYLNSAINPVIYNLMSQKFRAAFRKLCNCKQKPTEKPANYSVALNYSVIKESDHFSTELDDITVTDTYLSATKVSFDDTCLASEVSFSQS
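In this calcium-flux screen, cells bearing human TRHR are dye-loaded with fluo-8, baselined for 10 cycles, then exposed to library compounds; positive kinetic calcium responses during the agonist phase mark hits, with TRH as control.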
D1 potentiator = enhances dopamine response at the human D1 receptor; potentiation, % at 10 µM; P21728; HEK293 TREx D1 cells, calcium flux, dopamine EC20 potentiation; actives 0.036% (n = 360,000); AID 504651; in the data active = potentiation above about 30%; note: 0% is about no effect
D1 antagonist = human D1 dopamine receptor antagonism; HEK293 TREx D1 cells, calcium flux, dopamine EC80; hits give low values; activity change, negative = inhibition, % at 10 µM; actives 3.2% (n = 360,000); in the data active = activity change below about -30%; note: % is set by controls: 0 for no effect and ±100 for the full control effect
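Tetracycline-induced HEK293 T-REx cells with force-coupled D1 receptor were loaded with a no-wash calcium dye. Compound was added after a 10 s baseline and read kinetically for 180 s; EC80 dopamine was then added and calcium flux followed another 180 s.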
TRHR enhancer = TRH receptor (human) allosteric enhancement. P34981. TRHR cells, fluo-8 calcium fluorescence, EC20 TRH enhancement. enhancement, % at 2 µM. actives 0.66% (n = 360,000); in the data active = enhancement above about 30%; note: 0% is about no effect
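Enhancer read-out: after compound pinning and an initial kinetic agonist-mode read, an EC20 of TRH (10 nM final) was injected and fluo-8 calcium signal (Ex 480/Em 530) followed at 1 s/cycle for 100 cycles in TRHR-expressing cells.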
D1 ag = agonists of human D1 dopamine receptor. P21728. activation, % at 2 µM. HEK293 T-REx D1 cells, calcium flux, agonist mode. AID 504660. actives 1% (n = 360,000); note: 0% is about no effect
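Inducible HEK293 T-REx D1 cells, force-coupled to calcium signalling, were plated at 4000 cells/well with tetracycline and held overnight at 30 C. After no-wash calcium dye loading, compound-evoked calcium rise over 180 s flagged agonists.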
Numbers without * were called inactive; x = not tested or not shown; ! = not confirmed by another sample. Most compounds without a hit are left out; they make up all but 4.7% or so of the library. Cut-off read from the data, not from the text of the source, unless noted: active = activation above about 30%; inactive = the rest.

SMILES	TRHR agonist	D1 potentiator	D1 antagonist	TRHR enhancer	D1 ag
Cc1ccc(SCCN2CCN(CCc3ccccc3)CCC2=O)cc1	-1	-2	-38*	1	5
COC(=O)c1c(NC(=O)c2ccc(C(C)(C)C)cc2)sc2c1CCC(C)C2 (configuration not stated)	-1	-2	17	0	0
CCOC(=O)N1CCN(C(=O)CSCc2nc(-c3ccccc3F)oc2C)CC1	0	5	-44*	3	7
CCOc1ccc(C2c3[nH]c4ccccc4c3CCN2C(=O)CCc2ccccc2)cc1 (configuration not stated)	0	1	4	6	1
Cn1cccc1/C=N\NC(=O)C1COc2ccccc2O1 (configuration not stated)	0	-10	-38*	-5	1
CCN(CC)CCCNC(=O)Cn1cc2c(n1)CCC(C)C2 (configuration not stated)	0	-4	-41*	-1	1
CCOCCCNC(=O)Cn1ncc2c([nH]c3ccccc32)c1=O	0	-3	-26	4	0
Cc1cc(Cl)ccc1OCC(=O)N(Cc1ccco1)Cc1ccco1	0	0	-11	-6	6
Cn1c(=O)n(CCOc2ccc([N+](=O)[O-])cc2)c2ccccc21	0	-12	-59*	11	0
CC(C)c1nc2c(c(=O)c3ccccc3n2C)c(=O)n1CCc1ccccc1	13	14	6	-11	93*
Cc1cc(C)c2c(n1)sc1c(-c3ccccc3)c(C#N)c(N)nc12	0	-7	12	-3	2
COC(=O)c1ccc(NC(=O)n2ncc3c(C)cccc32)cc1	1	6	-70*	5	2
Cn1nccc1NC(=O)Nc1cccc(Cl)c1Cl	0	-15	-33*	10	4
O=C(Cc1ccc2c(c1)OCCO2)N1CCN(S(=O)(=O)c2cccc(Cl)c2Cl)CC1	1	-6	-28	0	13
CCn1cnc2c(=O)oc3ccc(S(=O)(=O)Nc4ccc(OC)cc4)cc3c21	0	1	-10	9	0
Cc1ccc(CN2CCN(C3CCNCC3)C(=O)C2=O)cc1	0	0	9	6	-2
O=C(NCc1ccc2c(c1)OCO2)c1ccc(CS(=O)(=O)Cc2cccc(Cl)c2)o1	1	-7	-25	-2	12
CCCCOc1ccc(CSC(=N)N)cc1Cl	0	10	42	3	65*
O=C(NNC(=O)C1CCCCC1)c1ccncc1	0	x	17	10	4
CCc1ccc(S(=O)(=O)c2nnn(-c3cccc(C)c3)c2N)cc1	6	1	-30*	-1	64*
CCOc1ccc(NC(=O)c2oc3ccccc3c2NC(=O)c2c(F)cccc2F)cc1	-2	-4	-19	-1	8
Cn1nnnc1SCCCNCc1cc(Br)ccc1OCc1ccccc1	0	-1	-25	-1	39*
CCOC(=O)c1nnn(CC(=O)NC(=O)Nc2ccc(F)cc2)c1C(=O)OCC	-1	-2	-9	-19	42*!
Nc1c(C(=O)Nc2ccccc2Br)sc2nc(-c3cccs3)ccc12	2	-1	-9	-4	8
COc1cccc(CCNC(=O)c2cnc3sc(N4CCCCCC4)nn3c2=O)c1	-1	2	-18	0	1
SMILES	TRHR agonist	D1 potentiator	D1 antagonist	TRHR enhancer	D1 ag
O=C1c2cccc([N+](=O)[O-])c2C(=O)N1c1c[nH]c(=O)[nH]c1=O	0	1	-11	30*	1
CSc1ccc(S(=O)(=O)NCCOc2ccccc2C)cc1	0	-7	-31*	-3	9
O=c1cc(O)c2c(=O)[nH]c(=O)n(-c3ccccc3)c2[nH]1	1	-6	0	33*	2
Cc1cc2c(=O)[nH]c(Cc3ccccc3)nc2s1	0	-6	-41*	-1	0
Nc1nonc1C(=O)NCCNCc1cc(Br)ccc1OCc1ccc(F)cc1	0	-3	-37*	1	15
O=C(CCNS(=O)(=O)c1ccccc1)NCC1CCCCC1	-1	-4	-4	7	1
CCC(=O)N1CCc2cc(S(=O)(=O)CCC(=O)N3CCN(c4cccc(C)c4)C(C)C3)ccc21 (configuration not stated)	-1	0	-18	4	2
CCOC(=O)N1CCN(C(=O)c2cnn(-c3cccc(F)c3)c2-n2cccc2)CC1	0	-1	0	-5	1
Cc1ccc(C)c(N2CCN(C(=O)CCS(=O)(=O)c3cc(Br)cc4c3N(C(=O)C3CC3)CC4)CC2)c1	0	-3	-18	4	0
NC(=O)NC(Cc1ccccc1)c1ccccc1 (configuration not stated)	0	-10	2	5	2
Cc1ccc(C)c(CN2C(=O)C(=O)c3ccccc32)c1	4	-2	-31*	-4	-2
CC(C)OCCCNC(=O)c1cn(C)c2ccc(S(=O)(=O)N3CCCCCC3)cc2c1=O	-1	0	-34*	4	4
COc1cc(Cl)c(C)cc1NC(=O)c1cnc(N2CCOCC2)c2ccccc12	-1	-3	-9	4	2
N#CC(C(=O)OCc1ccccc1)c1nc2ccccc2nc1N1CCOCC1 (configuration not stated)	6	4	8	1	33*
S=C(c1ccc(-c2ccccc2)cc1)N1CCOCC1	0	-1	-2	34*	1
CCOC(=O)CN(Cc1ccccc1)C(C(=O)NC1CCCCC1)c1ccc(C)cc1 (configuration not stated)	0	-1	8	5	8
Cc1ccc(NC(=O)C2CCCN(S(=O)(=O)c3c(C)nn(C)c3C)C2)c(C)c1 (configuration not stated)	0	5	-2	8	-1
N[C@@H](CO)c1nnc([C@H](CCC(=O)O)NC(=O)C2CCNCC2)o1	0	-6	-38*	0	0
CNC(=O)c1cc(S(=O)(=O)N2CC(C)OC(C)C2)ccc1N1CCOCC1 (configuration not stated)	1	-3	-18	2	1
Cc1ccccc1NS(=O)(=O)c1ccc2[nH]cc(C(=O)NC(C)c3ccccc3)c(=O)c2c1 (configuration not stated)	1	-2	-43*	1	7
OC(CNCCc1ccc(Cl)cc1)COc1ccc2ccccc2c1 (configuration not stated)	1	-1	7	-2	33*
